Screening results (PubChem BioAssay)
A selection: hits, their analogues and other compounds. The true share with any hit is near 7.8%.
LASV entry inh: Lassa virus entry inhibition; Lassa virus pseudotype entry inhibition, cell reporter; Potency, µM (doses to about 37.9 µM), for the others: at the top dose activity change, negative = inhibition, most hits filed as inhibitors; hit rate 1.2% among 300,000; AID 540256; calls by dose curve; tested in HEK293 cells; further: potency means the concentration at half of the fitted maximal effect; nearly all actives have a fitted effect of over 50% in size
HCV inh: inhibitors of hepatitis C virus infection; Huh7.5.1 HCVcc-Cre infection, luciferase reporter, 44 h; Potency, µM (highest dose often 41.8 µM), without a hit: at the top dose activity change, negative = inhibition, most hits filed as inhibitors; hit rate 3.4% among 340,000; AID 651820; active means well fitted inhibition curve with a large enough effect; inconclusive means small, poorly fitted or top-dose-only effect, or another doubt; inactive means no such curve, though single readings can be large or run the other way; further: potency means the concentration at half of the fitted maximal effect
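Cells (1,000/well) were plated 4 h before compound, then infected with HCVcc-Cre virus (~0.5 moi). After 44 h further culture, infection was read as luciferase luminescence following a 15 min substrate incubation at room temperature.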
Vaccinia mCherry: vaccinia inhibition (mCherry reporter); AID 720579; Vaccinia virus mCherry reporter infection, fluorescence; hit rate 0.63% among 310,000; Potency, µM (highest dose often 36.5 µM), inactives show top-dose activity change, negative = inhibition, hits mostly inhibitors; calls by dose curve; tested in A549 cells; further: potency means the concentration at half of the fitted maximal effect; nearly all actives have a fitted effect of over 35% in size
Marburg entry inh: blocks Marburg virus binding to or entry into cells | Marburg virus pseudotyped entry inhibition, cell reporter | Potency, µM (top dose mostly 37.8 µM), for inactives: at the top dose activity change, negative = inhibition, hits mostly inhibitors | hit rate 1.8% among 300,000; calls by dose curve; tested in HEK293 cells; further: potency means the concentration at half of the fitted maximal effect
VACV Venus inh: inhibitors of vaccinia virus (Venus reporter). Vaccinia virus Venus reporter expression, fluorescence. Potency, µM (top dose mostly 36.5 µM), without a hit: at the highest dose activity change, negative = inhibition, usual class: inhibitors. hit rate 0.46% among 330,000. AID 720580; calls by dose curve; tested in A549 cells; further: potency means the concentration at half of the fitted maximal effect; nearly all actives have a fitted effect of over 30% in size
HCMV inh: inhibitors of human cytomegalovirus. HFF cells, HCMV-luciferase reporter, 72 h; active compounds read low. hit rate 4.5% among 410,000. activity change, negative = inhibition, % at 57.5 µM; in the data active means activity change below about -60%; inconclusive means no clear call, values can overlap the other calls; inactive means above about -39%
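Luciferase read-out from HCMV-luciferase-infected HFFs (MOI 1 PFU/cell) 72 h post infection at 37C; compounds added after 16 h cell attachment; activity normalized between buffer-only basal and Salinomycin (10uM) inhibitor controls.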
Active calls of the source: *; i = inactive; ? = inconclusive; . = not tested or not shown; [ ] = dose if it differs, or a comment. On the % scale 0 is the no-effect control and ±100 the full control effect.

SMILES	LASV entry inh	HCV inh	Vaccinia mCherry	Marburg entry inh	VACV Venus inh	HCMV inh
CCC(C)n1c(O)c(/C=N/Nc2ccccc2)c(=O)[nH]c1=S (stereo not given)	?	-4%	?	4%	-9%	-80*
COc1cccc(-c2c(-c3cc(OC)cc(OC)c3)n(C)c3ccc(-c4ccc5cc[nH]c5c4)cc23)c1	.	?	-16%	.	-23%	4
CCOC(=O)CNC(=O)C(CO)NC(=O)OCc1ccccc1 (stereo not given)	2%	11%	i	19%	-13%	-100*
CC1=C(c2ccc(Cl)cc2)S(=O)(=O)N=C1N1CCN(c2cccc(C(F)(F)F)c2)CC1	-23%[46.1 µM]	.	-30%	?	-28%	-60*
O=C(CCC1N=C2c3ccccc3N=C(SCc3ccc(Cl)cc3)N2C1=O)NC1CCCCC1 (stereo not given)	18%[46.1 µM]	.	-26%	10%[46.1 µM]	-17%	-7
CN(C)c1ccc(CNC(=O)CN2CCSc3ccc(S(=O)(=O)N(C)C)cc32)cc1	-28%[46.1 µM]	.	4%	.	11%	3
O=C(N/N=C/c1ccc(N2CCOCC2)s1)c1ccccc1Br	7%	16%	-2%	?	-8%	32
N#Cc1ccc(C(=O)Nc2ccc3ccccc3c2)cc1	4µM*	-22%	?	?	2%	13
COc1ccc(CNC(=O)COc2cc3c(c4oc(=O)cc(C)c24)CCC(C)(C)O3)cc1OC	.	6.3µM*	-8%	.	-9%	10
COc1ccc(CCNC(=O)C2CC2)cc1	21%	7%	i	1%[46.1 µM]	-10%	-17
COc1ccc(OC)c(NC(=O)c2sc3nc(Cc4ccccc4)cc(C(F)(F)F)c3c2N)c1	-1%	?	.	0%	.	24
Cc1[nH]c2ccccc2c1/C=C/c1nc2ccccc2c(=O)[nH]1	?	-24%	13µM*	?	?	96
c1ccc(Cc2nnc(-c3ccccc3)o2)cc1	-26%	8%	-6%	?	-18%	-96*
CC1CCc2[nH]c3ccc(C(=O)NCCCOC(C)C)cc3c2C1 (stereo not given)	.	10µM*	.	.	.	-20
C[C@H](CO)N1C[C@H](C)[C@@H](CN(C)Cc2ccc(-c3ccccc3)cc2)Oc2ncc(C#C[C@@H](C)O)cc2C1=O	.	.	?	.	-30%	6
Cc1ccc(C(O)(c2ccccc2)c2ccccc2C(C)N(C)C)c(C)c1 (stereo not given)	8.2µM*	?	?	5.8µM*	?	?
CC1(C)NC(=O)N(CCCCOc2ccc(Cl)cc2)C1=O	-2%	10%	.	20%	.	4
Cc1sc2nc(SCC(=O)Nc3cccc(C(=O)O)c3)[nH]c(=O)c2c1C	4%	-14%	-8%	13%	3%	19
CSc1nc(Nc2ccc(Cl)cc2)c(C#N)c(=O)[nH]1	-6%	12%	-15%	-1%	-9%	48
Cc1noc(C)c1COc1ccc(C(=O)Nc2nnc(CC(C)C)s2)cc1	.	?	.	.	.	-62*
O=C1CCC=C1C(O)CCc1ccccc1 (stereo not given)	.	.	.	34%[14.2 µM]	.	.
C=C1C(=O)[C@]23C[C@H]1CCC2[C@]1(C)CCC[C@@](C)(C(=O)O)C1C[C@@H]3O (stereo not given in full)	.	.	6.3µM*	.	3.5µM*	-102*
COC(=O)Cc1c(O)ccn(CCc2c[nH]c3ccc(OC)cc23)c1=O	9%[46.1 µM]	7%	i	3%[46.1 µM]	5%	-73*
COc1ccc(CCNS(=O)(=O)c2ccc(N3CCCC3=O)cc2)cc1	?	?	-12%	?	-12%	-8
Cn1c(=NC(=O)CS(=O)(=O)c2ccccc2)sc2ccccc21	4%	-26%	i	-14%	-9%	-16
SMILES	LASV entry inh	HCV inh	Vaccinia mCherry	Marburg entry inh	VACV Venus inh	HCMV inh
Cc1cccc(NC(=S)N2CCN(C(=O)c3ccco3)CC2)c1	-28%[46.1 µM]	-2%	-18%	-14%[46.1 µM]	6%	-19
CC1CCCN(C(=O)CSc2c3c(nc4cc(Cl)ccc24)CCCC3)C1 (stereo not given)	-44%[46.1 µM]	.	-5%	19%[46.1 µM]	-15%	-39
Cc1noc(C)c1COc1ccc(C(=O)NNC(=O)c2ccccc2O)cc1	-23%	-4%	3.5µM*	?	?	-23
CCN(C(=O)c1cnc(NC(C)C)cc1C(F)(F)F)c1ccc(Cl)cc1Cl	?	10µM*	-12%[7.34 µM]	?	0%[7.34 µM]	-9
COc1ccc(N2CCN(C(=O)Cc3coc4ccc(C)cc34)CC2)cc1	-9%[46.1 µM]	.	-22%	20%[46.1 µM]	-21%	-114*
Cc1c(C(=O)Nc2ccncc2)sc2nc(-c3ccccc3)cn12	.	3.5µM*	-4%	.	?	-36
O=C(CN1N=C(c2ccccc2)CCC1=O)NCc1ccc(F)cc1Cl	?	.	5%	.	-1%	27
Cc1ccc(-c2[nH]nc(N)c2N=Nc2cccc(Cl)c2C)cc1	?	?	?	20µM*	?	-28
C#CCn1c(=NC(=O)c2ccc(S(=O)(=O)N3CCc4ccccc4C3)cc2)sc2cc(S(N)(=O)=O)ccc21	9.2µM*	-20%	6.3µM*	14µM*	7.9µM*	.
CC(=O)Oc1cc2c3c(c1)/C(=C1/SC(=S)NC1=O)C(=O)N3C(C)(C)C=C2C	.	13%	.	.	.	-66*
Cc1nc2ncnn2c(N2CCN(c3cccc(C(F)(F)F)c3)CC2)c1C	?	0.89µM*	.	-15%	.	-101*
N=c1c(C(=O)NC2CCCCC2)cc2c(=O)n3ccccc3nc2n1Cc1cccnc1	6%	?	i	3%[46.1 µM]	-10%	5
COc1cccc(CCNC(=O)c2ccc(OC)c(OC3CCN(C(C)C)CC3)c2)c1	.	-14%	.	.	.	7
CCOC(=O)C(NC(C)=O)C(OC(C)=O)c1cccc(N(CCCl)CCCl)c1 (stereo not given)	?	-20%	.	?	-24%	-64*
CC(C)CC1Nc2ncnc(N3CCN(c4ccccn4)CC3)c2N(Cc2ccc(Br)cc2)C1=O (stereo not given)	.	25µM*	-24%	.	?	1
C=CC[C@@H](CC(=O)N(CCO)Cc1ccccc1)C(=O)N[C@H](COC(=O)[C@@H](CC=C)CC(=O)OC(C)(C)C)Cc1ccccc1	.	?	i	.	-13%	-3
CCCCCCc1cc2cc(-c3nnc(-c4cc(OC)c(OC)c(OC)c4)o3)c(=O)oc2cc1O	3%	?	.	-2%	.	.
COc1ccc(N2CCN(C(=O)C3CCC(Cn4c(=S)[nH]c5ccccc5c4=O)CC3)CC2)cc1 (stereo not given)	-21%	1µM*	.	10µM*	.	-81*
Oc1cccc2ccc(/C=C/c3c(F)cccc3Cl)nc12	18µM*	11µM*	?	?	-7%	45
COc1ccc(CNC(=O)c2ccc3ccccc3n2)cc1OC	?	10µM*	-27%	?	-14%	?
C/C(=N\Nc1nc(C)cc(-c2ccccc2)n1)c1ccc(C)o1	?	?	?	-17%[46.1 µM]	-20%	-63*
COc1cc2c(cc1OC)-c1c(OC)c(OC)c(OC)c3ccnc(c13)C2=O	?	-23%	?	18µM*	?	.
O=C(Nc1ccc2cn[nH]c2c1)c1ccccc1F	?	-12%	i	?	-1%	92
Cc1ccccc1OCC(=O)N(Cc1nc(-c2ccccc2)no1)C(C)C	-10%	0%	i	?	-8%	-18
CC(=O)N1c2ccc(S(=O)(=O)N3CCC(C(=O)Nc4cccc(C)c4)CC3)cc2CC1C (stereo not given)	?	?	-1%	?	-3%	-68*
Cc1ccc(S(=O)(=O)NCCc2nnc3ccc(SCC(=O)Nc4c(C)cc(C)cc4C)nn23)cc1	-5%[46.1 µM]	.	1%	.	-11%	17
CCc1nc(OCc2ccccc2)c2sc3nc4c(cc3c2n1)COC(C)(C)C4	22%[14.3 µM]	.	-16%	16µM*	-8%	-25
CCOCCCn1c(SCc2nc3ccccc3s2)nc2ccccc2c1=O	?	11µM*	i	7.1µM*	-5%	-78*
